# Source: PubChem (several laboratories)
# Shown are actives, neighbours in structure and some others; about 3.9% of the full set was active somewhere.
# HGIII-sPLA2 inh: Blocks human group III sPLA2 activity; inhibition, % at 12.2 µM; Q9NZ20; AID 743126; hit rate 0.56% among 370,000; QFRET BODIPY PC-A2 liposome hydrolysis, fluorescence;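 active = inhibition above mean plus 3 SD of compounds lying within the high and low control bounds, cut at about 19% in these data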;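 note: 0% = median of test compound wells and 100% = no enzyme DMSO wells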
# HIF act: HIF pathway transcriptional activation | U2OS HRE-luciferase reporter, luminescence; normalized: DMSO 0%, desferrioxamine 100% | activation, % at 7.5 µM (by protocol) | hit rate 0.32% among 300,000 | AID 1910;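 active = mean activation of at least 10% of the iron chelator positive control signal, with at least half of replicates also reaching 10%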
# PLCb3 inh: inhibitors of human phospholipase C beta3; Q01970; hit rate 0.18% among 370,000; inhibition, % at 12.2 µM; AID 720704; Purified PLC-beta3, fluorogenic substrate, fluorescence; in the data active = inhibition above about 11%;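 note: 0% = median of compound wells on plate and 100% = full blocker control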
# Yeast superoxide: yeast age-related superoxide inhibition as caloric restriction mimetic | superoxide response (% of plate mean), % at 10 µM | S. cerevisiae aged cells, superoxide DHE fluorescence; stronger effect = lower value | hit rate 0.18% among 330,000;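 active = superoxide response under a set limit, about three screen SD below normal, cut at about 65% in these data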;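 note: yeast aged for seven days with compound at 30 °C before DHE staining; 100% = average MFI of all compound-treated wells on the plate with controls excluded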
# PLC-gamma1 inh: blocks human PLC-gamma1 enzyme activity; hit rate 0.84% among 370,000; purified PLC-gamma1, fluorogenic substrate, fluorescence; P19174; inhibition, % at 12.2 µM; in the data active = inhibition above about 9.5%
# AHR activator: activators of human aryl hydrocarbon receptor. P35869. AHR-responsive luciferase reporter cells, luminescence. activation, % at 5 µM. hit rate 2.5% among 320,000; in the data active = activation above about 47%;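 note: 0% = vehicle wells and 100% = reference agonist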
# CR mimetic CP: confirmation of caloric restriction mimetics inhibiting yeast age-related superoxide; AID 434994; superoxide response (% of plate), % at 10 µM; S. cerevisiae aging, superoxide DHE fluorescence; stronger effect = lower value; hit rate 1% among 850; shares compounds with Yeast superoxide;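 active = superoxide signal below 65% of the plate average of sample wells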;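 note: cells aged with compound for 7 days at 30 degrees C before staining; 100% equals mean DHE fluorescence of all compound wells on the plate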
# DHE counter: DHE fluorescence interference, counter-screen artifact. shares compounds with Yeast superoxide. 850 tested, under 10 active. S. cerevisiae BY4741, flow cytometry; stronger effect = lower value. fluorescence response, % at 10 µM;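 active = fluorescence response below 15%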;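 note: percent of the mean fluorescence averaged over all compound wells on the plate; lower means stronger quenching of DHE signal or ROS scavenging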
# Numbers without * were called inactive; . = not tested or not shown.
SMILES,HGIII-sPLA2 inh,HIF act,PLCb3 inh,Yeast superoxide,PLC-gamma1 inh,AHR activator,CR mimetic CP,DHE counter
COc1ccc(CSC2=C(C#N)C(=O)NC3(CCCCC3)S2)cc1,-8.7,.,2.4,.,2.7,.,.,.
CCN(CC)C(=O)CSc1nnc(-c2ccccc2)o1,1.8,1.5,2.5,97.9,-1.3,5.0,95.5,95.9
O=C(CSc1ccc(-c2cccnc2)nn1)Nc1ccccc1C(F)(F)F,1.4,-0.2,-5.4,91.6,-0.2,13.8,100.8,90.6
C/C(=N\NC(=O)CSCc1ccc([N+](=O)[O-])cc1)c1ccccc1,0.5,0.1,1.0,99.4,1.6,7.5,.,.
COc1ccc(Cl)cc1S(=O)(=O)N1CCCC1=O,-1.0,0.1,2.8,97.8,0.3,0.3,108.8,98.7
CCCCCCCCN1C(=O)[C@H](CC(=O)NCc2cccc(C(F)(F)F)c2)C[C@@]2(C(=O)OCC)CCCC=C12,-0.3,.,4.2,.,1.1,.,.,.
CC1C(=O)NN=C1C(=O)N/N=C\c1ccc(O)cc1O (stereo not given),-6.0,-0.2,-18.5,60.2*,-16.1,4.2,93.6,93.9
Cc1cc(NC(=O)COc2cc(F)cc(F)c2)n(-c2ccccc2)n1,4.5,.,1.6,.,-1.5,.,.,.
O=[N+]([O-])c1cc(O)c2ncccc2c1,-4.9,0.1,5.3,135.9,2.1,17.4,.,.
Cc1c(C(=O)N2CCN(c3cccc(Cl)c3)CC2)cccc1[N+](=O)[O-],-1.0,-0.4,-2.6,95.6,-0.1,-0.1,94.4,98.0
O=C(O)c1cc(N/N=C/c2ccc(-c3ccccc3)cc2)ccc1Cl,-21.2,-33.3,-30.8,98.6,-12.9,.,.,.
Cc1ccc(-c2nnc(-c3ccccc3)c(-c3ccccc3)n2)cc1,8.0,0.5,-1.1,117.3,0.6,2.6,.,.
CC1=NN(C(N)=S)C(=O)C1N=Nc1ccc(Cl)cc1 (stereo not given),-2.4,4.7,-5.0,97.0,-0.6,.,.,.
CCCC(=O)Nc1ccc2c(c1)c1ccccc1n2CC,3.7,0.8,-1.6,80.1,-1.8,69.0*,113.2,117.4
Cc1ccccc1CN1CCCCC(NC(=O)C2CCCC2)C1=O (stereo not given),16.4,.,0.6,.,2.0,.,.,.
COc1ccc(S[C@]2(C(=O)N3CCOCC3)CC(=O)N[C@@H]2c2ccc(OC)cc2)cc1,3.8,.,-5.0,.,-5.5,.,.,.
CCc1nc2ccc(C(=O)NCCOc3ccc(OC)cc3)cn2c1N(C)Cc1nccn1C,2.5,.,-4.0,.,-1.8,.,.,.
O=C(N/N=C/c1c[nH]c2ccccc12)c1cccc(O)c1,-10.9,1.4,-16.0,101.6,-7.8,8.2,.,.
O=C(c1ccccc1-c1nc(-c2ccccc2)no1)N1CCOCC1,1.7,0.4,3.4,118.0,2.5,5.2,.,.
COc1ccc(C(=O)N2CCN(c3cccc(Cl)c3)CC2)c(OC)c1,-8.0,2.2,0.4,103.7,0.3,4.0,107.6,99.8
CCN(CC)C(=O)CSC1=Nc2ccccc2C2=NC(Cc3c[nH]c4ccccc34)C(=O)N12 (stereo not given),-27.2,-1.1,-1.3,64.8*,0.5,13.5,104.4,90.9
CCCNC(=O)CSc1nnc(-c2ccc(F)cc2)o1,-0.4,.,-2.3,126.7,0.4,0.0,117.2,100.3
COCCN1C(=O)CSCC1(C)C(=O)Nc1c(C)cccc1C (stereo not given),9.5,.,1.2,.,2.6,.,.,.
Clc1ccc(-c2csc(N/N=C\c3cccnc3)n2)cc1,4.0,1.9,-55.8,100.2,-55.8,-1.6,.,.
CCn1c2ccccc2c2cc(NC(=O)C(C)C)ccc21,4.0,0.0,3.3,90.4,3.1,36.8,107.0,104.5
